Test [1] in a line: rapamycin-like changes in RPL19A-GFP expression – cell-based, S. cerevisiae, multiplex flow cytometry, primary screen (AID 1862; in the data active = percent of DMSO control GFP below about 86%;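 note: lower values mimic rapamycin by blocking the RPL19A rise seen in DMSO cells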). Conditions: S. cerevisiae RPL19A-GFP strain, flow cytometry fluorescence, 3 h; at 10 µM; stronger effect = lower value. A general note: A flow cytometer gives signals particle by particle.
Test [2] can be described thus: TOR pathway GLN3 branch reporter MEP2-GFP changes – S. cerevisiae, multiplex flow cytometry, primary screen (AID 1867;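 active = GFP response, as percent of the DMSO control, above the screen-wide mean plus 3 SD, about 139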;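 note: median GFP channel fluorescence of barcode-gated MEP2-GFP cells measured by flow cytometry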). Conditions: S. cerevisiae MEP2-GFP strain, 3 h, at 10 µM, stronger effect = higher value, 100% means same as DMSO wells.
Test [3] in a line: TOR pathway RTG branch CIT2 reporter changes – S. cerevisiae, GFP fusion, multiplex flow cytometry, primary screen (AID 1870;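 active = percent response above a set limit, the screen-wide mean plus 3 SD, cut at about 130% in these data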;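 note: barcoded CIT2-GFP strain pooled with four other GFP strains with rapamycin as positive control; median GFP fluorescence per well over plate mean of DMSO wells so 100% = DMSO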). Conditions: S. cerevisiae CIT2-GFP expression, 3 h, at 10 µM, stronger effect = higher value.
The nature of test [4]: TOR pathway LAP4-GFP level changes – S. cerevisiae, multiplex flow cytometry, primary screen (AID 1873;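 active = GFP signal, as percent of the solvent control, above the screen mean plus 3 SD, about 149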). Conditions: S. cerevisiae LAP4-GFP expression, 3 h, at 10 µM, stronger effect = higher value.
Test [5] in a line: yeast AGP1-GFP level changes, GLN3 branch – cell-based, multiplex flow cytometry, S. cerevisiae, primary screen (AID 1887;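 active = GFP signal above the screen-wide mean plus 3 SD, that is over about 124.5% of the solvent control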;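 note: AGP1-GFP fusion strain of S. cerevisiae within a five-strain barcoded multiplex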). Conditions: 3 h, at 10 µM, stronger effect = higher value.
Test [6] is described as follows: reduced mouse 2C T cell binding to pMHC/ICAM-1 vesicles – MLPCN validation set, flow cytometry, LFA-1/ICAM-1 modulator project, pilot screen (AID 2523;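 active = response below a set limit, under 55% cells CD8-positive and vesicle-bound, and CD8 cells' 90th-percentile brightness under 279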;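 for vesicle binding response: mean PE anti-B7-1 fluorescence of CD8+ cells relative to row control; 100% = QL9-loaded vesicles with DMSO vehicle in the same plate row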). Conditions: 2C mouse CD8+ T cells, at 7 µM, stronger effect = lower value; double positive events: measured here: CD8+/vesicle+ event percentage.
The target of test [7] is Integrin beta-1 (Homo sapiens) + Integrin alpha-4 (Homo sapiens) (UniProt P13612+P05556). The experiment in a line: alpha4beta1 integrin LIBS antibody binding reduction – U937 cells, HUTS-21 mAb, flow cytometry, validation set, VLA-4 allosteric modulator project, pilot screen (AID 2674;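 active = inhibition above 50%, about 3 SD of the validation set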;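 note: antibody binding induced by the VLA-4 ligand LDV present at three times its Kd; 0% = LDV ligand with antibody and no compound and 100% = antibody without LDV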). Conditions: HUTS-21 LIBS mAb binding, at 6.7 µM, stronger effect = higher value, binding induced by LDV ligand.

Test [8] can be described thus: calorie-restriction mimetic ROS inhibitors, yeast – validation compound set, pilot screen (AID 2706;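 active = superoxide response below 65% of plate, a cut near 3 SD across the whole screen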;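 note: yeast exposed to compound for one week at 30 degrees C before staining; 100% = mean of all compound wells on the same plate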). Conditions: S. cerevisiae aging, superoxide DHE fluorescence; at 10 µM, stronger effect = lower value.
In test [9] the target is Beta-adrenergic receptor kinase 1 (Homo sapiens) (UniProt P25098). Put plainly: GRK2 binders displacing RNA aptamer, biochemical, validation, human GRK2, bead flow cytometry (AID 488806;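 active = aptamer binding inhibition above 30%, about 3 SD of noise from non-fluorescent compounds; inactive = inhibition at or below 30%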). Conditions: bead-bound GRK2, FAM-aptamer displacement, at 10 µM, stronger effect = higher value.
In test [10] the target is AP-2 complex subunit beta (Homo sapiens) (UniProt P63010). Put plainly: beta-arrestin/AP2 interaction blockers – biochemical, validation set, GST-AP2 beads, flow cytometry, pilot screen (AID 504541;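 active = inhibition above 54%, about 3 SD of non-fluorescent compounds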;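 note: AP2 carries R879A mutation and is captured from E. coli lysate; bead-bound FITC arrestin peptide fluorescence measuring arrestin peptide binding to AP2; 0% = DMSO wells and 100% = excess unlabeled arrestin peptide control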). Conditions: FITC arrestin peptide, at 10 µM, stronger effect = higher value, AP2 beta2 appendage fragment, R879A mutant.
Test [11] can be described thus: cytosolic pH regulators acting via V-ATPase – S. cerevisiae, pHLuorin, HTS validation (AID 504600; in the data active = response above about 15%;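 note: plate controls were DMSO for no effect and reference compound for full effect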). Conditions: V-ATPase proton transport, at 10 µM, stronger effect = higher value.
For test [12], the system named is anti-desmoglein-3 scFv antibody binding to human DSG3. The experiment in a line: blockers of pathogenic pemphigus antibody–desmoglein-3 binding – biochemical, validation compound set, bead-based, flow cytometry, pilot screen (AID 588368).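 Note: signal is the median channel fluorescence of bead-bound GFP antibody.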 Conditions: Protein G beads, DSG3-Fc, scFv-GFP binding, at 10 µM, stronger effect = lower value.
The nature of test [13]: Nile Red efflux blockade in pump-expressing yeast – validation compound set, multiplex, phenotypic, pilot screen (AID 588506;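 active = efflux inhibition above 0.42, the validation set average plus 4 SD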;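 note: Nile Red retained in cells so higher fluorescence means more efflux inhibition; 0 = negative control wells and 1 = enniatin B 25 µM full block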). Conditions: S. cerevisiae pump-expressing triplex, Nile Red efflux flow cytometry; at 10 µM; stronger effect = higher value; the pumps come from Candida albicans.
The target of test [14] is ATP-binding cassette sub-family B member 6 (Homo sapiens) (UniProt Q9NP58). The experiment in a line: blockers of ABCB6-driven porphyrin uptake – K562-ABCB6 cells, flow cytometry, validation set, pilot screen (AID 588550;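 active = inhibition above the screen-wide mean plus 3 SD, about 51%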;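 note: 0% = DMSO wells and 100% = benzethonium chloride 70 µM positive control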). Conditions: K562-ABCB6 porphyrin accumulation, 1 h, at 10 µM, stronger effect = higher value.
A short description of test [15]: AML differentiation inducers, ER-HoxA9 marrow cells – cell-based, GFP/MAC1 double positive, flow cytometry, validation set, primary screen (AID 588685;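 active = differentiation response of at least 50%, scaled between solvent and reference control, from cells with both markers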;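 note: compound exposure lasts four days before antibody staining and flow analysis; 0% = DMSO wells and 100% = 5 µM fulvestrant positive control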). Conditions: stronger effect = higher value, normalized: vehicle 0, fulvestrant 100.

The structures appear in SMILES notation. Inconclusive results are not listed. The source made the active and inactive calls.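 Rule for the calls, unless noted: active = binding below the plate cutoff, the plate median minus 3 SD, with a reading above zero; inconclusive = below the plate cutoff but reading exactly zero; inactive = the rest.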

For orientation: inhibition means the drop in the measured response relative to a control, in per cent.

Beta-adrenergic receptor kinase 1 (Homo sapiens), sequence (P25098 whole entry, looked up): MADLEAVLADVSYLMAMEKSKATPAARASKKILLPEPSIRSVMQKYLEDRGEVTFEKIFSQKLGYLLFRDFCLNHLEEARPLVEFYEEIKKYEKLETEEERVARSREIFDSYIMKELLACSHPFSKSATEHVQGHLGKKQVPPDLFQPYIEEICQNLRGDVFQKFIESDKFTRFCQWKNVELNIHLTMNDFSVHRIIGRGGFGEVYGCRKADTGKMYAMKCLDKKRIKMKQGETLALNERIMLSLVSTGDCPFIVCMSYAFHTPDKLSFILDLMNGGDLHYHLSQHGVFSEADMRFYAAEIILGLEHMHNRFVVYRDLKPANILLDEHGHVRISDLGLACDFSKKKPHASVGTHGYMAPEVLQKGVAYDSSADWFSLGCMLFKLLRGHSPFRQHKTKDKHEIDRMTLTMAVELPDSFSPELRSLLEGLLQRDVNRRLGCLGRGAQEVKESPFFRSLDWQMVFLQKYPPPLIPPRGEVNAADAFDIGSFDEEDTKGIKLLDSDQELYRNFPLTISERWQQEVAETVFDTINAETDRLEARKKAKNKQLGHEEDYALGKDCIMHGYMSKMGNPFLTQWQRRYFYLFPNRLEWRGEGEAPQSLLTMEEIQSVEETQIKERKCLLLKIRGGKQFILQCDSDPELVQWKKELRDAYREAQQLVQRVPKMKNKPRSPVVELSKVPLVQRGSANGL
AP-2 complex subunit beta (Homo sapiens), sequence (P63010 whole entry, looked up, the tested form may be a part, one chain of several): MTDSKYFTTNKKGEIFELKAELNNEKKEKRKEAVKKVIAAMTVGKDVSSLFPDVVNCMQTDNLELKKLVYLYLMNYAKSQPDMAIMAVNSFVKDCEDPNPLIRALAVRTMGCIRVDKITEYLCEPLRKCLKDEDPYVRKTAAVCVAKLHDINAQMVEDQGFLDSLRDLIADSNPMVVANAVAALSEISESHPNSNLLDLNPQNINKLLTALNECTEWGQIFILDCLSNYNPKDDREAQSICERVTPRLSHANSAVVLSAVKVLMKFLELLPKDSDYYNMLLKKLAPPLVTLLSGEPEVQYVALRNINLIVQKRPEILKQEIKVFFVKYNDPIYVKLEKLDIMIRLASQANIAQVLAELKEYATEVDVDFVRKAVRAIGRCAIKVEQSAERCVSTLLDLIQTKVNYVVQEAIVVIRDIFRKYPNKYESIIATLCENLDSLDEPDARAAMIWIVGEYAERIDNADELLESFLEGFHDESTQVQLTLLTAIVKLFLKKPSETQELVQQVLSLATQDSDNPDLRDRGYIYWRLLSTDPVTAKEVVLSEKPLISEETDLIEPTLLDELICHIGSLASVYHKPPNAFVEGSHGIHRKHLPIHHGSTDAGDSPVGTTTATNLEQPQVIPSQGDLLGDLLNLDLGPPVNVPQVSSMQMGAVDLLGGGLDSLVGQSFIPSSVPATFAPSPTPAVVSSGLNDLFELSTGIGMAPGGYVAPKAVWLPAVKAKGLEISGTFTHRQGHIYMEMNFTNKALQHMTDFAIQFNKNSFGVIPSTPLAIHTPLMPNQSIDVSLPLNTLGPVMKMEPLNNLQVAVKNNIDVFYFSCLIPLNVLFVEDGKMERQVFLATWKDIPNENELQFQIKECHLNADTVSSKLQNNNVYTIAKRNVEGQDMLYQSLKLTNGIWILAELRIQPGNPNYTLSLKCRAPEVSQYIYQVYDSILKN
Integrin beta-1 (Homo sapiens) + Integrin alpha-4 (Homo sapiens), sequence (P05556 whole entry, looked up): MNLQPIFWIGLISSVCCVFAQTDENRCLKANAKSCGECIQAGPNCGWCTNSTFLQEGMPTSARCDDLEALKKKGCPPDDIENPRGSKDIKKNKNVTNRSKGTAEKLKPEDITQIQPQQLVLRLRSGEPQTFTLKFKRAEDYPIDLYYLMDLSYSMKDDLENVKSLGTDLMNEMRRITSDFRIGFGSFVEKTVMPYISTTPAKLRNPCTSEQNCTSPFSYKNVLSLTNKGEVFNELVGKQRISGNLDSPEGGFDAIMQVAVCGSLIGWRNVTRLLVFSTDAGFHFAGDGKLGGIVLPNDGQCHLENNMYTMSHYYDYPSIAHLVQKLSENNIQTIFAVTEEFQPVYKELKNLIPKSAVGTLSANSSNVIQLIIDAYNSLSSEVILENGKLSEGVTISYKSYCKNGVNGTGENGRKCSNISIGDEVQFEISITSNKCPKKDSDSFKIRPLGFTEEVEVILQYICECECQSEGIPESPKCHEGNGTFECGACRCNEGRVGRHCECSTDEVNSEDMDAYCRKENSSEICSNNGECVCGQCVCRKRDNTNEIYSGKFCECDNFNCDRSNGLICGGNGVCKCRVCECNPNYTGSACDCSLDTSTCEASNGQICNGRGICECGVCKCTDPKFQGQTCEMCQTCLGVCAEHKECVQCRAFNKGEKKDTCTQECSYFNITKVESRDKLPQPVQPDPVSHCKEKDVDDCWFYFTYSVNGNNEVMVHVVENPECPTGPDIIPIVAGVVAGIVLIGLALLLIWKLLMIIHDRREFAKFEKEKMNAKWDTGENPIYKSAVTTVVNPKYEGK
Integrin beta-1 (Homo sapiens) + Integrin alpha-4 (Homo sapiens), sequence (P13612 whole entry, looked up): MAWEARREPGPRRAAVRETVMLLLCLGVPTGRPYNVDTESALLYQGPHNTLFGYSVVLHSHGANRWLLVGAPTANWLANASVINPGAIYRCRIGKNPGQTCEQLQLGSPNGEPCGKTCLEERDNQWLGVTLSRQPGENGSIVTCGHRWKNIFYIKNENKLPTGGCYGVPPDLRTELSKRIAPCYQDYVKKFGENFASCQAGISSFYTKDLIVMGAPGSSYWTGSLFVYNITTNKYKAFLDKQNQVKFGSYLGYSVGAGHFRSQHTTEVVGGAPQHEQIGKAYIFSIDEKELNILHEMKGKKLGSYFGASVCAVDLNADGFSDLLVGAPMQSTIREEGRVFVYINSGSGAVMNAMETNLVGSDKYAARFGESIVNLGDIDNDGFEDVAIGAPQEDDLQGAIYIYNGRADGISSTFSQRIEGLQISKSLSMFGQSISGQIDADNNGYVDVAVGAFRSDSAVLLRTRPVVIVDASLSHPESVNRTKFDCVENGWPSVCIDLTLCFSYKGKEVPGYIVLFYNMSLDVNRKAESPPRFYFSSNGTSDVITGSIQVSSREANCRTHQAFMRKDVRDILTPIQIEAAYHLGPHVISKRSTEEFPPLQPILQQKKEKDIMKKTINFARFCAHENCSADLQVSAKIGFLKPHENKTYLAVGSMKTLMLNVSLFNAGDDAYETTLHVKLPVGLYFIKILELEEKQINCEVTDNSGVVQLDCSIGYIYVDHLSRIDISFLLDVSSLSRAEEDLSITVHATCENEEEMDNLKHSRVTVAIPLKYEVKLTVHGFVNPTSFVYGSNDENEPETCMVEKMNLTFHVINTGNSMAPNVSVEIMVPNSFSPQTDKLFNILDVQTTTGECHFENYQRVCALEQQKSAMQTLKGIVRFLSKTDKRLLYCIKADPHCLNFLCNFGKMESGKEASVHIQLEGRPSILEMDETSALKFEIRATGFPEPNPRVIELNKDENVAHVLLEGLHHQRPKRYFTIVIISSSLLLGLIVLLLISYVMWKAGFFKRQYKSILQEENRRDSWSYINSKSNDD
ATP-binding cassette sub-family B member 6 (Homo sapiens), sequence (Q9NP58 whole entry, looked up): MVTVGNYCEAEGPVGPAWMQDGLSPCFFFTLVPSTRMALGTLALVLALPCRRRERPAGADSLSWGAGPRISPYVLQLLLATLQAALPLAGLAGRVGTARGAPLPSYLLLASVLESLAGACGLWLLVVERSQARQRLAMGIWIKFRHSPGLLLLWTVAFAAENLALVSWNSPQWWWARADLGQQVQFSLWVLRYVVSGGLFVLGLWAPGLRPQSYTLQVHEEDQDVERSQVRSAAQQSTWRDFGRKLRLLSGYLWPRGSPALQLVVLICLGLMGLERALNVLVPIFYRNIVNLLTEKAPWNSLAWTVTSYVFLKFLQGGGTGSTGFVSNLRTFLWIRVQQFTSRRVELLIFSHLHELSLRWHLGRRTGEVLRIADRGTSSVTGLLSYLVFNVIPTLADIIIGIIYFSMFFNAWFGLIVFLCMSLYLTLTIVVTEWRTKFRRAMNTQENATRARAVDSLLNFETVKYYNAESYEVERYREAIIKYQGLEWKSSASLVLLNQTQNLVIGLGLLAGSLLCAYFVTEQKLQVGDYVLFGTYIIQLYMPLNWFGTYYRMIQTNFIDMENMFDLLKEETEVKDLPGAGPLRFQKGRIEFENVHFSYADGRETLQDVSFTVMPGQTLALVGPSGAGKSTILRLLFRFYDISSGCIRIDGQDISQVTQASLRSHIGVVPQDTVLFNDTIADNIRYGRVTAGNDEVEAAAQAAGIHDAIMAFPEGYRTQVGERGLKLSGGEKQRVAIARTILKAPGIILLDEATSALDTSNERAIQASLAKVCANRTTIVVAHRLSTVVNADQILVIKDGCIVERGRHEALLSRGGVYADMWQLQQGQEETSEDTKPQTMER

Turning to `COc1ccc(CCNC(=O)C(=O)Nc2ccc3c(c2)OCO3)cc1OC`, the percent of DMSO control GFP in test [1] is 104% (inactive). In addition, the results for the GFP response vs DMSO in test [2] and in [4] were 104% (inactive) and 101% (inactive), respectively. For the same molecule, the percent response of DMSO control in [3] was 107% (inactive). In addition, in test [5], the GFP response, % of DMSO is 101% (inactive). Also, the double positive events in test [6] came to 65.2%. For the same molecule, the vesicle binding response in test [6] is 220% (inactive). The inhibition was -4.9% (inactive) in [7], -11.2% (inactive) in test [10] and 10% (inactive) in [14]. Also, the superoxide response (% of plate) in test [8] is 96.1% (inactive). Further, the aptamer binding inhibition in [9] was 5% (inactive). In [11], the response is 6.72% (inactive). For the same molecule, the binding (% of control) in test [12] was 94.1% (inactive). Besides, the efflux inhibition (fraction of control) in test [13] is -0.16 (inactive). For the same molecule, in test [15], the differentiation response was -1.82% (inactive).

`O=C1OCCN1/N=C/c1ccc([N+](=O)[O-])o1`: in test [1], the percent of DMSO control GFP was 103% (inactive). The GFP response vs DMSO in test [2] was 103% (inactive); in test [4], 111% (inactive). Moreover, the percent response of DMSO control in test [3] is 109% (inactive). Also, the GFP response, % of DMSO in test [5] was 102% (inactive). In addition, the double positive events in test [6] stood at 48.6%. For the same molecule, the vesicle binding response in test [6] was 157% (inactive). The inhibition in test [7] was 3.49% (inactive); in [10] it was 3.09% (inactive); in [14], 4% (inactive). Further, in test [8], the superoxide response (% of plate) is 124% (inactive). Moreover, the aptamer binding inhibition in test [9] is -2% (inactive). For the same molecule, in [11], the response was 8.6% (inactive). For the same molecule, the binding (% of control) in test [12] was 104% (inactive). Also, the efflux inhibition (fraction of control) in test [13] is 0.06 (inactive). In test [15], the differentiation response was -16.4% (inactive).

As for `CCN(CC)C1=C(Cl)C(=O)C(Cl)C12OCCO2` (stereo not given), in test [1], the percent of DMSO control GFP was 100% (inactive). The GFP response vs DMSO in test [2] is 104% (inactive); in test [4], 100% (inactive). Also, in test [3], the percent response of DMSO control is 88.1% (inactive). Besides, in test [5], the GFP response, % of DMSO was 89.2% (inactive). The same molecule gave a double positive events in test [6] of 61.5%. In addition, the vesicle binding response in [6] is 160% (inactive). The inhibition was 6.29% (inactive) in test [7], 49.7% (inactive) in test [10] and 10% (inactive) in test [14]. The superoxide response (% of plate) in test [8] was 94.6% (inactive). Also, the aptamer binding inhibition in test [9] is -5% (inactive). Further, the response in [11] is 1.58% (inactive). In [12], the binding (% of control) is 95.6% (inactive). For the same molecule, the efflux inhibition (fraction of control) in [13] was 0.9 (active). In addition, the differentiation response in [15] was 6.26% (inactive).

Regarding `CC(C)Cc1cc(C(=O)N2CCC(N3CCC(C(=O)N4CCCC4)CC3)CC2)n[nH]1`, the percent of DMSO control GFP in [1] was 100% (inactive). The GFP response vs DMSO in [2] was 89.7% (inactive); in test [4] it was 96.4% (inactive). Further, in test [3], the percent response of DMSO control is 109% (inactive). Further, the GFP response, % of DMSO in [5] was 102% (inactive). For the same molecule, the double positive events in [6] is 47.5%. Further, the vesicle binding response in test [6] is 191% (inactive). Further, the inhibition is -2.11% (inactive) in [7], 3.03% (inactive) in test [10] and 3% (inactive) in test [14]. The superoxide response (% of plate) in [8] is 102% (inactive). Further, the aptamer binding inhibition in test [9] was -3% (inactive). Besides, the response in [11] is 1.07% (inactive). In [12], the binding (% of control) was 107% (inactive). Besides, in [13], the efflux inhibition (fraction of control) was -0.16 (inactive). Moreover, the differentiation response in test [15] was -27.6% (inactive).

For the molecule `Cc1cc(OC(C(=O)O)c2ccccc2)c2c(C)c(Cc3ccccc3)c(=O)oc2c1` (stereo not given), the percent of DMSO control GFP in [1] was 103% (inactive). Moreover, the GFP response vs DMSO in test [2] was 98.9% (inactive); in test [4] it was 100% (inactive). In addition, the percent response of DMSO control in [3] is 97.9% (inactive). Also, the GFP response, % of DMSO in test [5] is 95.1% (inactive). The same molecule gave a double positive events in test [6] of 54.5%. Moreover, the vesicle binding response in test [6] was 160% (inactive). Besides, the inhibition in [7] is -3.04% (inactive); in [10] it was 1.35% (inactive); in test [14], 7% (inactive). In addition, the superoxide response (% of plate) in test [8] was 115% (inactive). In addition, the aptamer binding inhibition in test [9] is 2% (inactive). For the same molecule, the response in [11] was 5.52% (inactive). In addition, the binding (% of control) in test [12] is 95.4% (inactive). Besides, in [13], the efflux inhibition (fraction of control) was -0.05 (inactive). Moreover, in test [15], the differentiation response was -3.43% (inactive).
